Screening data deposited in PubChem by several laboratories.
This is a sample that favours compounds with a hit; in the whole collection about 2.5% have one here.
TMEM16A inh – mouse TMEM16A channel inhibition, primary screen | Q8BHY3 | HEK293 TMEM16A/YFP iodide influx fluorescence, ionomycin | normalized B-score (activity score, 25-100; higher = stronger inhibition) at 10 µM | 310,000 compounds, 1.2% hits;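 active = ratio plate-corrected score three or more library SD toward inhibition, starting fluorescence score within five deviations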;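 also: score derived from kinetic fluorescence span divided by baseline fluorescence per well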
aSyn UTR inh – 5' untranslated region of α-synuclein, MLPCN primary screen; 300,000 compounds, 0.82% hits; inhibition, % (tested at 7.5 µM); alpha-synuclein 5'UTR reporter, inhibitor activity; in the data active = inhibition above about 60%;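 also: H4 neuroglioblastoma cells stably carrying SNCA 5'UTR luciferase fusion; 0% = DMSO wells and 100% = positive control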
Jurkat NFkB inh – lowers PMA/ionomycin-induced NF-kB signal in Jurkat cells; PMA/ionomycin-induced NF-kB luciferase reporter, luminescence; AID 435003; 330,000 compounds, 0.53% hits; inhibition, % at 4 µM; in the data active = inhibition above about 50%
TMEM16A act – activates or potentiates the mouse TMEM16A chloride channel | Q8BHY3 | HEK293 TMEM16A/YFP-H148Q/I152L, iodide quench fluorescence; active compounds read low | B-score at 10 µM | 340,000 compounds, 0.3% hits | AID 623877;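 active = fluorescence-ratio B-score plate-corrected deviation score at least 3 library SD below zero, with starting fluorescence score within 5 deviations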;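 also: channel opened by trigger with iodide after compound preincubation; score built on the fluorescence ratio of max minus min over baseline; more negative score means more quench and so TMEM16A activation or potentiation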
KLF5 inhibitor – suppresses KLF5 promoter-driven expression; DLD-1 KLF5 promoter-luciferase reporter, luminescence; 290,000 compounds, 0.23% hits; inhibition, % at 5 µM; AID 1700;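 active = inhibition above a per-plate limit of that plate's mean compound inhibition plus 3 SD, cut at about 60% in these data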;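 also: 0% = DMSO wells and 100% = LY294002 at 200 µM; higher means less KLF5 promoter-driven luciferase light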
697 NFkB inh – lowers PMA/ionomycin-induced NF-kB signal in 697 B cells; 697 B-cell NF-kB luciferase reporter, 16 h; 330,000 compounds, 0.33% hits; AID 435022; inhibition, % at 4 µM; in the data active = inhibition above about 35%
TMEM16A reconf – reconfirmed blocker of mouse TMEM16A calcium-activated chloride channel; shares compounds with TMEM16A inh; inhibition, % at 10 µM; 2,300 compounds, 39% hits; HEK293 TMEM16A/YFP-H148Q, iodide quench fluorescence; ionomycin added to raise cell calcium; AID 652189;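 active = mean duplicate percent inhibition, scaled so buffer wells are 0 and the reference blocker 100, over three buffer SD above buffer mean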
TMEM16A Ca cntr – counter-screen for TMEM16A inhibitors: effect on calcium mobilization | AID 652231 | 2,300 compounds, 2% hits | TMEM16A/YFP HEK293, Fluo4 calcium mobilization | shares compounds with TMEM16A inh | calcium response (% of ionomycin), % at 10 µM;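 active = duplicate-averaged calcium signal over 20% of the ionomycin maximum, relative to buffer baseline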;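 also: each well's signal is peak minus trough fluorescence divided by its pre-addition baseline; 0% = buffer wells and 100% = ionomycin wells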
Parental YFP cnt – parental YFP-HEK293 iodide quench counter-screen activity; shares compounds with TMEM16A inh; ionomycin; YFP ratio F(max-min)/F0 at 10 µM; 2,300 tested, under 10 active;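 active = yellow fluorescent protein signal ratio exceeding the buffer control mean by over 5 SD of those controls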;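 also: ratio is mean of duplicate wells from kinetic YFP trace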
ClC-1 rat inh – rat ClC-1 inhibition, TMEM16A specificity screen; CHO ClC-1-YFP, iodide influx fluorescence quench; iodide control reads 0, buffer control 100; ratio percent, % at 10 µM; 2,300 tested, under 10 active; shares compounds with TMEM16A inh;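 active = duplicate-mean ratio percent above the mean of iodide-only control wells, which defines zero, plus 5 of their SD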;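 also: higher percent means stronger block of ClC-1 iodide influx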
Target sequence (P35524 whole entry, looked up): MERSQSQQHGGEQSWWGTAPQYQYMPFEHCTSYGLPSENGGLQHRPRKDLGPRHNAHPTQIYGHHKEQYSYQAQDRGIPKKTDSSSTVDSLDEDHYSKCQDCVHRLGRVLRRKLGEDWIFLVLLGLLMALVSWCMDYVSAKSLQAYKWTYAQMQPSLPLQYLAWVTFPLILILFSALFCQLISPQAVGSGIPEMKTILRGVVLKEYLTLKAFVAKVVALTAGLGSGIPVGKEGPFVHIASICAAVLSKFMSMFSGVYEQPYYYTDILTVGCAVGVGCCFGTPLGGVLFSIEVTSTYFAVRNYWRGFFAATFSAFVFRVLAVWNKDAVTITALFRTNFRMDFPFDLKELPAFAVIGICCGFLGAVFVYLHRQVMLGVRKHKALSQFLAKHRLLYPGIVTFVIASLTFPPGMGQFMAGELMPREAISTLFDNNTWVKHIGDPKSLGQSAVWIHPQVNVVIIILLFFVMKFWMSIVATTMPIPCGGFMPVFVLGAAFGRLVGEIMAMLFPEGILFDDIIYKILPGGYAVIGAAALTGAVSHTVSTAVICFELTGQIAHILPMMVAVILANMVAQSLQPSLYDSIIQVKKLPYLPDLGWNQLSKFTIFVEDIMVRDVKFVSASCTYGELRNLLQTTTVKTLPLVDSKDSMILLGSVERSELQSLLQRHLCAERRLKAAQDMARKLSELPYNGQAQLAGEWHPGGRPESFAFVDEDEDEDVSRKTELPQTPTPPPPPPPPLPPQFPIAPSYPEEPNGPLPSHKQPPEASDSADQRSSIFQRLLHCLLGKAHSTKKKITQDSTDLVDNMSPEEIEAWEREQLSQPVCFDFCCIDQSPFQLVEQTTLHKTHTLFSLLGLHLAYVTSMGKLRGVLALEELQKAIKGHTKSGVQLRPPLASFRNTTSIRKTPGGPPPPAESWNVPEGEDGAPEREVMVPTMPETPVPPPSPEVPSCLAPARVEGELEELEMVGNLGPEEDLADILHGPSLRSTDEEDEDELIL
Starred values were filed as active, the others as inactive; i = inactive; / = no result shown.

SMILES | TMEM16A inh | aSyn UTR inh | Jurkat NFkB inh | TMEM16A act | KLF5 inhibitor | 697 NFkB inh | TMEM16A reconf | TMEM16A Ca cntr | Parental YFP cnt | ClC-1 rat inh
Cc1ccc(S(=O)(=O)N2[C@@H](c3ccccc3)C(C(=O)O)=CC[C@H]2c2cccc(Cl)c2)cc1 | i | / | -19 | i | / | 5 | / | / | / | /
CC(=O)N1CCSc2ccc(S(=O)(=O)NCCc3ccc(Cl)cc3)cc21 | 100* | -1 | 4 | i | -19 | -33 | 34%* | i | -0.86 | -11
CC1CCc2cc(F)ccc2N1C(=O)c1cccnc1 (configuration not stated) | i | -13 | -7 | i | -34 | 1 | / | / | / | /
Cc1c(S(=O)(=O)N2CCN(c3ccc(F)cc3)CC2)c(=O)n(C)c(=O)n1C | i | -12 | 4 | i | 12 | 2 | / | / | / | /
O=C(CCc1nc2ccccc2c(=O)[nH]1)NCCN1C(=O)S/C(=C\c2ccc(Cl)cc2Cl)C1=O | 25* | -19 | -10 | i | / | -39 | i | i | -1 | -6
CC(=O)Nc1ccc(/C=N/N2C(=O)NC(C)(c3ccc(OC(F)F)cc3)C2=O)cc1 (configuration not stated) | 100* | 32 | 3 | -13* | -4 | -2 | 93%* | i | -0.96 | -6
Cc1ccc(NC(=O)C2CCN(S(=O)(=O)c3ccc(C(C)(C)C)cc3)CC2)cc1S(=O)(=O)N1CCOCC1 | / | / | / | i | / | / | / | / | / | /
Sc1nnc(-c2ccc(Cl)cc2)n1Cc1ccccc1 | / | / | -15 | i | / | 21 | / | / | / | /
Oc1ccccc1Cc1c(O)ccc2ccccc12 | 25* | 10 | 0 | i | / | -10 | 38%* | i | -1.1 | -8
Cc1c(CC(=O)NCCCCCC(=O)O)c(=O)oc2cc3c(cc12)CCC(C)(C)O3 | i | 20 | -6 | i | 33 | 11 | / | / | / | /
CSc1nc2ccc(NS(=O)(=O)c3ccc4c(c3)OCCO4)cc2s1 | 100* | -2 | 16 | i | -6 | -4 | 18%* | i | -0.93 | -16
N#C/C(=C\c1ccc([N+](=O)[O-])o1)c1nc2ccccc2[nH]1 | i | -2 | 25 | / | -7 | -6 | / | / | / | /
CCOc1ccc(-n2ccnc2SCC(=O)NCc2ccc3c(c2)OCO3)cc1 | 100* | 25 | -3 | i | 5 | -8 | 20%* | i | -1.2 | -8
CN(C)c1ccc2cc(S(=O)(=O)O)cc(O)c2c1 | / | / | / | i | / | / | / | / | / | /
Nc1nc(Nc2ccccc2)nc2ccccc12 | i | -82 | -112 | i | -71 | -145 | / | / | / | /
CC(C)(C)c1csc(NC(=O)c2ccccc2O)n1 | 25* | -141 | -38 | i | -118 | -92 | 23%* | i | -0.95 | -2
CCOC(=O)c1[nH]c(C)c(C(=O)Nc2ccc3c(c2)OCCO3)c1C | 25* | -53 | -4 | i | -4 | 6 | i | i | -0.98 | -2
Cc1ccc(Oc2ccccc2NC(=O)CSCC(=O)Nc2cc(C)on2)cc1 | i | -8 | 25 | i | / | -28 | 22%* | i | -1 | -11
CN(C)S(=O)(=O)c1cccc(NC(=O)CSc2ncnc3ccccc23)c1 | 25* | 6 | -8 | i | -29 | -21 | i | i | -0.95 | -10
Cc1ccc(CNC(=O)CCNS(=O)(=O)c2cccc3nsnc23)cc1 | 100* | 8 | 4 | i | -11 | -7 | i | i | -0.74 | -3
S=C(NCCN1CCOCC1)N/N=C/c1c2ccccc2cc2ccccc12 | i | -74 | -21 | i | -6 | -34 | / | / | / | /
Oc1ccc(-c2[nH]ncc2-c2ccc(Cl)cc2)c(O)c1 | 25* | -62 | 1 | i | -9 | -27 | i | i | -1.4 | -3
Fc1ccc(NCc2cccnc2)cc1 | 100* | -4 | -9 | i | 7 | 5 | i | i | -1.2 | -2
CCN1C[C@@H]2[C@@H]3C(=O)N(Cc4ccccc4)C(=O)[C@@H]3[C@](Cc3ccccc3)(C1=O)N2C(=O)c1ccc(C(C)(C)C)cc1 | / | / | / | i | / | / | / | / | / | /
COc1ccc(NC(=O)Nc2cccc3c2O[C@H](CN(C)S(=O)(=O)c2cn(C)cn2)[C@@H](C)CN([C@H](C)CO)C3=O)cc1 | / | / | -9 | i | / | 17 | / | / | / | /
SMILES | TMEM16A inh | aSyn UTR inh | Jurkat NFkB inh | TMEM16A act | KLF5 inhibitor | 697 NFkB inh | TMEM16A reconf | TMEM16A Ca cntr | Parental YFP cnt | ClC-1 rat inh
Cn1c(=O)oc2cc(S(=O)(=O)NCCC(=O)NC3CCCc4ccccc43)ccc21 (configuration not stated) | i | 14 | 5 | i | -8 | 12 | / | / | / | /
CCN(C(=O)CN1CCN(c2ccccc2F)CC1)c1c(N)n(Cc2ccccc2)c(=O)[nH]c1=O | 100* | -2 | 3 | i | -24 | 13 | i | i | -0.96 | -18
CC1CCCCC1NC(=O)c1cc(S(=O)(=O)N2CCOCC2)ccc1Cl (configuration not stated) | / | / | 8 | i | / | -2 | / | / | / | /
Cc1ccc(NC(=O)CNc2cccc(C)c2C)c(C)c1 | 100* | 5 | -2 | i | -19 | 5 | i | i | -0.82 | -10
COc1ccc(OC)c(C(=O)c2coc3ccc(O)cc23)c1 | 25* | -16 | -9 | i | -17 | -14 | i | i | -0.84 | -2
CCOC(=O)c1cnc2nc(C)[nH]n2c1=O | i | 5 | -5 | i | 3 | 16 | / | / | / | /
O=c1c(Cc2ccc(Cl)cc2)c(O)ccn1Cc1cccc(Cl)c1 | i | 18 | -9 | i | -3 | -10 | / | / | / | /
CC(=O)c1ccc(NS(=O)(=O)c2ccc(CC(C)C)cc2)cc1 | 100* | -27 | 3 | i | -32 | 0 | 54%* | i | -1.1 | -6
COc1ccc(C2C(=O)NN=C2C)cc1 (configuration not stated) | / | / | / | i | / | / | / | / | / | /
CCOc1ncccc1C(=O)N1CCN(C(=O)c2ccccc2)CC1 | i | -10 | -8 | i | -28 | -4 | / | / | / | /
CC1(S(=O)(=O)O)CC(=O)c2ccccc2C1=O (configuration not stated) | i | 8 | -5 | i | -22 | -34 | / | / | / | /
CCOC(=O)C1=C(N)Oc2cc(O)ccc2C1c1cccnc1 (configuration not stated) | 100* | -25 | -4 | i | -1 | 12 | 30%* | i | -1.2 | -10
CC(OC(=O)c1cc(Br)ccc1O)C(=O)Nc1ccc(S(=O)(=O)N2CCCC2)cc1 (configuration not stated) | 100* | -9 | -22 | i | / | -15 | 62%* | i | -1 | -19
Cc1ccc(S(=O)(=O)N(C)c2ccc(OCC(=O)Nc3nc4ccccc4s3)cc2)cc1 | i | 2 | -5 | i | -23 | -2 | i | i | -0.85 | -16
